What all share (assay): log2 fold change, soluble protein after heating vs DMSO (PISA); higher = thermal stabilisation; K562 cells, 10 uM, 30 min; active = over 0.2 and 3.5 SD of the protein, either way, in both replicates (recomputed)
Compound in experiment [1]: CC1=CC=C(C=C1)SC2=C3C=C(SC3=CN=C2)C(=O)N
The essentials: (§1)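 Soluble protein was quantified by TMTpro 16plex LC-MS/MS after channel sums were equalised. It was obtained as the supernatant after 21,000xg for 90 min from pooled aliquots of K562 cells (2×10^6 cells/mL, 10 μM compound, 30 min) heated for 3 min across 48°C-58°C and extracted in PBS with 0.5% NP-40 at 4°C. Thermal stability values are relative to control samples and come from duplicates. They are given as log2 fold changes.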

Compound in experiment [2]: CCCS(=O)(=O)Nc1ccc(F)c(C(=O)c2c[nH]c3ncc(Cl)cc23)c1F
An outline of the steps: as §1

Compound in experiment [3]: CCCc1cc(C)[nH]c(=O)c1CNC(=O)c1cc(-c2ccnc(N3CCN(C)CC3)c2)cc2c1cnn2C(C)C
An outline of the steps: as §1

Compound in another experiment: CCN(CCCOc1ccc2c(Nc3cc(CC(=O)Nc4cccc(F)c4)[nH]n3)ncnc2c1)CCOP(=O)(O)O [barasertib]
An outline of the steps: as §1

Compound in experiment [4]: CC1=C(C=C(C=C1)NC(=O)C2=CC(=CC=C2)C(C)(C)C#N)NC3=CC4=C(C=C3)N=CN(C4=O)C
The essentials: as §1

Compound in experiment [5]: CC1=NC(=CC=C1)C2=C(N=C(N2)C(C)(C)C)C3=CC4=NC=CN=C4C=C3
An outline of the steps: as §1

Compound in another experiment: CCCS(=O)(=O)Nc1ccc(F)c(C(=O)c2c[nH]c3ncc(-c4ccc(Cl)cc4)cc23)c1F [vemurafenib]
An outline of the steps: as §1

Compound in a further experiment: CCN(CC)Cc1ccc2cc(COC(=O)Nc3ccc(C(=O)NO)cc3)ccc2c1 [givinostat]
An outline of the steps:
as §1

Compound in the next experiment: CCCCN(Cc1ccc(C(=O)NO)cc1)C(=O)Nc1ccccc1 [Nexturastat A]
The essentials:
as §1

Compound in experiment [6]: CC1=C(C=C(C=C1)NC(=O)C2=CC(=CC=C2)N(C)C)NC(=O)C3=CC=C(C=C3)O
An outline of the steps:
as §1

About 7,900 targets were measured; listed, in parts, are those with a hit and a random draw of the rest. About 0.6% of all pairs of compound and target were hits. Unmarked numbers belong to inactive results.

UniProt O75503, sequence (O75503 whole entry, looked up): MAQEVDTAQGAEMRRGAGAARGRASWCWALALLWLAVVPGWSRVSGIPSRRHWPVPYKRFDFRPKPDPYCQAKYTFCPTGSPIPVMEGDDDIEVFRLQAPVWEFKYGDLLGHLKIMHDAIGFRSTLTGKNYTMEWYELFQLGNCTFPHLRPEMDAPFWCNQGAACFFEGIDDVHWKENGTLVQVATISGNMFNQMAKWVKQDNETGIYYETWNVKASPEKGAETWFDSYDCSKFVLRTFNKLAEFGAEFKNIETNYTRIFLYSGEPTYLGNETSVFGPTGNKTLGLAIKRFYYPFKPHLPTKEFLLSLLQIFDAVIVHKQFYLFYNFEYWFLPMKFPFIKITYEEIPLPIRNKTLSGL
UniProt P33552, sequence (P33552 whole entry, looked up): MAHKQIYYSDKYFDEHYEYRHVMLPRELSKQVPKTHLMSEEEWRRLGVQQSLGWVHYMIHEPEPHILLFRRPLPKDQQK
UniProt Q9UJA2, sequence (Q9UJA2 whole entry, looked up): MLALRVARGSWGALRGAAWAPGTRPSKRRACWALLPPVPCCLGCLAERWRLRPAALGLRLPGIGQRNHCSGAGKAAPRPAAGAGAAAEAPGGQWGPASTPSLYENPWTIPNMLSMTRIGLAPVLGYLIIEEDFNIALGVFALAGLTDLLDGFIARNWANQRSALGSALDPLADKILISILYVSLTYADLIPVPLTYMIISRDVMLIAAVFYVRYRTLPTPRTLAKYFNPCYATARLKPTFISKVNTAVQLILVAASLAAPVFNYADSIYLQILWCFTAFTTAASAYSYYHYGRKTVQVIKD
UniProt P51636, sequence (P51636 whole entry, looked up): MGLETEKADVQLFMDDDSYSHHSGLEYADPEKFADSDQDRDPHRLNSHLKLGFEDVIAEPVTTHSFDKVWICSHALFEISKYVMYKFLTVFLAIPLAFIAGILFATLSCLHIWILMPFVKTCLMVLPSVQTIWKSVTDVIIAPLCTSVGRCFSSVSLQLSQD
UniProt Q6ZTR5, sequence (Q6ZTR5 whole entry, looked up): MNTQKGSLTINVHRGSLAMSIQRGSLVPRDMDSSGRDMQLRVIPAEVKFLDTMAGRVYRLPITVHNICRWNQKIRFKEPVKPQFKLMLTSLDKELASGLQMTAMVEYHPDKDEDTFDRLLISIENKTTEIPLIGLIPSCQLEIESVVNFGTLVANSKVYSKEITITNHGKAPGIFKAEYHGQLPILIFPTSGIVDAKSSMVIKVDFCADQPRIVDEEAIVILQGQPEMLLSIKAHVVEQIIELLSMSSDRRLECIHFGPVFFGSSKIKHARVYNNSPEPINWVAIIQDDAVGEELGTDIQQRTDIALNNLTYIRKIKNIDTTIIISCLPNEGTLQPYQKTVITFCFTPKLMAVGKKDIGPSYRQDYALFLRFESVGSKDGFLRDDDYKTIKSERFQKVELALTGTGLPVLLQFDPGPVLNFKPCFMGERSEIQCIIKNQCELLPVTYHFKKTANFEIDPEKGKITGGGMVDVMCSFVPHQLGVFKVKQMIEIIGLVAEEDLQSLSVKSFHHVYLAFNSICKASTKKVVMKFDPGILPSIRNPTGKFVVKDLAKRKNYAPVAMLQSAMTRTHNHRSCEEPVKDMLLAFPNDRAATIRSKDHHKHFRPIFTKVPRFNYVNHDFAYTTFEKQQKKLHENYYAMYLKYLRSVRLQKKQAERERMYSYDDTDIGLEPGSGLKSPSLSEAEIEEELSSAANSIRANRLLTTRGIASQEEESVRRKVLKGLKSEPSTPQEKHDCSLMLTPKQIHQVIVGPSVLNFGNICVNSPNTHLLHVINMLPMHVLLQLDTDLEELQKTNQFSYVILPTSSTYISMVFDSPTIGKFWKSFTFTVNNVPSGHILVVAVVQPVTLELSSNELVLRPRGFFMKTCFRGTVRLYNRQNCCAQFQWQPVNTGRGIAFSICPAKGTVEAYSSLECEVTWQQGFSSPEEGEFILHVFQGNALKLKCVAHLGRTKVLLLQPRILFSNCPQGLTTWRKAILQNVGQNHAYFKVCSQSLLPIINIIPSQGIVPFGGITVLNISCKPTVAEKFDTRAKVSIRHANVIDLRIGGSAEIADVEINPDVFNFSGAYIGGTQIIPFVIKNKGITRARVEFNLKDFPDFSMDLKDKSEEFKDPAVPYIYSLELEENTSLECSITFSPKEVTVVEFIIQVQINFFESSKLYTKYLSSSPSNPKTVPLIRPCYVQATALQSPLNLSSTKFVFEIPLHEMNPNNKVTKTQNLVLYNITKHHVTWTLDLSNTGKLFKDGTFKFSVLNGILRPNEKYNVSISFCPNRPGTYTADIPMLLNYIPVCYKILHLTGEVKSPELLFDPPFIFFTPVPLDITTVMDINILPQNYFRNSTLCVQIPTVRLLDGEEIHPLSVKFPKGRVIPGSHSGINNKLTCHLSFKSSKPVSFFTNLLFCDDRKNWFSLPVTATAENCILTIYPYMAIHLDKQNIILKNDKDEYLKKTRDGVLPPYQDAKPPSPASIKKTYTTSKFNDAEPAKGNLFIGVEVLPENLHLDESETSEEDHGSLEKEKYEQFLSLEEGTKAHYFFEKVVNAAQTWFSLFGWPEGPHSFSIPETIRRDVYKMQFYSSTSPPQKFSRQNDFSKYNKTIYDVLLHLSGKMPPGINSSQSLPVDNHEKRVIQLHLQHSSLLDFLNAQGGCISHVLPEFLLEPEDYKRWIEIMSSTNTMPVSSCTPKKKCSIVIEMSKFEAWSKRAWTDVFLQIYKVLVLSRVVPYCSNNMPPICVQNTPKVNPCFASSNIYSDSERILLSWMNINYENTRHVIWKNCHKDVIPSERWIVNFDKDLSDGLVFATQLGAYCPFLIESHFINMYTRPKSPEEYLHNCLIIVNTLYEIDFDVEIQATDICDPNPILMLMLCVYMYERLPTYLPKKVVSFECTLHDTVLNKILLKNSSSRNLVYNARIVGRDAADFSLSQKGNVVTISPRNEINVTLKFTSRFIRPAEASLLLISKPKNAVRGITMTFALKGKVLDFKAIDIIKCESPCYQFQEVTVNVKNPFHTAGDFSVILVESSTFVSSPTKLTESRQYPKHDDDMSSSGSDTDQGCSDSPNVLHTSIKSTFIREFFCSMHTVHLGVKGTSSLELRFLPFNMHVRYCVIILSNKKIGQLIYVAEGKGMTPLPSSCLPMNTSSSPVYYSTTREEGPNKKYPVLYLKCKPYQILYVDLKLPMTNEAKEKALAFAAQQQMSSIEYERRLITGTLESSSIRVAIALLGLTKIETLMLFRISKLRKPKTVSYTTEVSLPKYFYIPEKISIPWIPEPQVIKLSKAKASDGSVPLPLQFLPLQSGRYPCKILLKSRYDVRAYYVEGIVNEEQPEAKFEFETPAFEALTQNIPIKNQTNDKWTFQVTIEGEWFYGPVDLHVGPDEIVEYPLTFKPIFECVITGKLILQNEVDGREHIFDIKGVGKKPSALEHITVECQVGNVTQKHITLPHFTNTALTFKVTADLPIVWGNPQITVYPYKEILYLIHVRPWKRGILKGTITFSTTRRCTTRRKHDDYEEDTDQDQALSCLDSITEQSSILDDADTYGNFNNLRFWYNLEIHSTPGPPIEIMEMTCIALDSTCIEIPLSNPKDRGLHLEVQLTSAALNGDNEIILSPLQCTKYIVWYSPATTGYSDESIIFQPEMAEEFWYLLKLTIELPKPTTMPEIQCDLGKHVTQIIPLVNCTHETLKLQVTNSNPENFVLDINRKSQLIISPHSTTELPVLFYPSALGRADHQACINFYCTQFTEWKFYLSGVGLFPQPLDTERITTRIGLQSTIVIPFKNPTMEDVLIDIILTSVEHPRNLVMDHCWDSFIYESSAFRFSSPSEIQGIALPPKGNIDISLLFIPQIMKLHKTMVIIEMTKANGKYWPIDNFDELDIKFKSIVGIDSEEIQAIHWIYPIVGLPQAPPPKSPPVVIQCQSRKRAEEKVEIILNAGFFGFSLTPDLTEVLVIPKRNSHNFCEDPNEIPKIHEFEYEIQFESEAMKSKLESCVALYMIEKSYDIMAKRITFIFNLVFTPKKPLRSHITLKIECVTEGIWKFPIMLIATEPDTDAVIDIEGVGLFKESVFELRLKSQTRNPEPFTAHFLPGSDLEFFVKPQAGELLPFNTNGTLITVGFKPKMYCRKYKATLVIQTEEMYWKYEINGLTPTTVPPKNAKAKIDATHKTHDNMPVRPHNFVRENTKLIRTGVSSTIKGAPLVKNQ
UniProt P55210, sequence (P55210 whole entry, looked up): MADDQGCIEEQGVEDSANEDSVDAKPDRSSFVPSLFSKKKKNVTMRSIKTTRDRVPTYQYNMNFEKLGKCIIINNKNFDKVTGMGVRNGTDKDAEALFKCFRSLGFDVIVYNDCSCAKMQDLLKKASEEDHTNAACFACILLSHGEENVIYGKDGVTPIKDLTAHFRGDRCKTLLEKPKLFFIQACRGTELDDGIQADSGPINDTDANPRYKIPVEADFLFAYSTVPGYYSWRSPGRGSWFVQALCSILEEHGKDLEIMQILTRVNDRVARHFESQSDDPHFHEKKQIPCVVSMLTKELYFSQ
UniProt Q96F85, sequence (Q96F85 whole entry, looked up): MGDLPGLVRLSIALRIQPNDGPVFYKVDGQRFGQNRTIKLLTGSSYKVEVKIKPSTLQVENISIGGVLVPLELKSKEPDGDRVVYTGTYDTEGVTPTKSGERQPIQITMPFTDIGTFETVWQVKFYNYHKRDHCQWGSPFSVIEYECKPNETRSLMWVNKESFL
UniProt P34810, sequence (P34810 whole entry, looked up): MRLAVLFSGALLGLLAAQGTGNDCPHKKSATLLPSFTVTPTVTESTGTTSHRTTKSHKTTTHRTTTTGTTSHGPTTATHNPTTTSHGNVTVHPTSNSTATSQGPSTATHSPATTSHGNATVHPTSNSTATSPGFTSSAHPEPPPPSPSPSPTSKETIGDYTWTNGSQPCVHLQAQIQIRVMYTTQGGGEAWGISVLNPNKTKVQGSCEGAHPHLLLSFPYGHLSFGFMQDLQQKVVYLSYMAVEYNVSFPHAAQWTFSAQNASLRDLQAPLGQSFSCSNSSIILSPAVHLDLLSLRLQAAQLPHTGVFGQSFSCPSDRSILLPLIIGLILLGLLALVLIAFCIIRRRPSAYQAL

As for CKS2 (UniProt P33552), the log2 fold change in [1] was -0.031; in [2], 0.039; in experiment [3], -0.077; with barasertib, 0.045.

As for CRLS1 (UniProt Q9UJA2), the log2 fold change was 0.337 (active) in experiment [4]; 0.064 in experiment [1]; -0.014 in experiment [5]; 0.033 with vemurafenib; 0.117 in experiment [2]; -0.074 in experiment [3]. In the experiment with givinostat, the log2 fold change is -0.108.

For the target CLPTM1L (UniProt G5E9Z2), the log2 fold change is 0.122 in [4]; -0.466 in the experiment with Nexturastat A; 0.055 in the experiment with vemurafenib; -0.035 in [3]; -0.076 with barasertib.

For the target CLN5 (UniProt O75503), the log2 fold change in [4] was 0.031; in [1] it was 0.058; in experiment [5], 0.068; in the experiment with Nexturastat A, 0.012; in experiment [2], 0.104; in experiment [3] it was -0.54. The log2 fold change was -0.17 with givinostat and 0.06 in the experiment with barasertib.

With CS (UniProt F8VU34), in the experiment with barasertib, the log2 fold change was -0.024.

Turning to CEP128 (UniProt Q6ZU80), the log2 fold change in experiment [4] was -0.043; in [1], 0.006; in [5] it was -0.188; with vemurafenib it was -0.1; in experiment [2] it was -0.118; in experiment [3] it was -0.422. Besides, in the experiment with barasertib, the log2 fold change is 0.098.

As to CDK2AP2 (UniProt O75956), the log2 fold change was -0.14 in experiment [6]; 0.021 in [5]; 0.022 with Nexturastat A; -0.065 in experiment [3]; -0.154 in the experiment with givinostat; -0.029 with barasertib.

For the target CASP7 isoform 3 (UniProt P55210), the log2 fold change with Nexturastat A was 0.255; with givinostat it was -0.005; in the experiment with barasertib it was -0.249.

For the target CEMIP2 (UniProt Q9UHN6), the log2 fold change in experiment [6] was 0.043; in experiment [1], 0.592 (active); in experiment [5], 0.033; in the experiment with Nexturastat A, 0.02; in the experiment with vemurafenib, -0.045; in experiment [2] it was -0.1. Besides, the log2 fold change in experiment [3] is -0.168; in the experiment with givinostat, -0.052; in the experiment with barasertib, -0.012.

Take CLINT1 (UniProt Q14677): the log2 fold change was -0.007 in experiment [5]; 0.259 with Nexturastat A; 0.051 in the experiment with vemurafenib; -0.017 in experiment [3]; 0.017 with barasertib.

In the case of CFAP58 (UniProt Q5T655), the log2 fold change is 0.185 in experiment [6], 0.07 in [1], -0.175 in experiment [2] and -0.219 in experiment [3].

In the case of CFAP47 (UniProt Q6ZTR5), the log2 fold change is -0.159 in experiment [1]; -0.041 with Nexturastat A; -0.11 with vemurafenib; -0.106 in experiment [2]; -0.035 with barasertib.

Take CD68 (UniProt P34810): the log2 fold change in experiment [4] is 0.037; in experiment [3] it was -0.06; with givinostat, -0.091; in the experiment with barasertib, -0.313.

With CREB3L2 (UniProt Q70SY1), the log2 fold change in experiment [6] was 0.085; in experiment [5], -0.23; with Nexturastat A it was 0.706 (active); in the experiment with vemurafenib, -0.036; in [3], 0.154; with givinostat it was 0.436. Further, in the experiment with barasertib, the log2 fold change is 0.081.

For CD84 (UniProt Q9UIB8), the log2 fold change was -0.181 in [4], 0.096 in the experiment with Nexturastat A and 0.006 with givinostat.

As to CASK (UniProt O14936), the log2 fold change in experiment [5] was -0.091; with givinostat it was -0.06.

On to CNN3 (UniProt Q15417), for which the log2 fold change was 0.014 in experiment [4]; 0.064 in experiment [1]; 0.015 with Nexturastat A; 0.034 with vemurafenib; 0.07 in experiment [2]; -0.018 in experiment [3]. For the same target, the log2 fold change is 0.073 in the experiment with givinostat and 0.047 with barasertib.

Take CNRIP1 (UniProt Q96F85): the log2 fold change is 0.073 in experiment [6]; 0.023 in experiment [1]; -0.206 with Nexturastat A; -0.075 in [2]; -0.087 in [3]; 0.106 in the experiment with givinostat.

Consider CAV2 (UniProt P51636), for which the log2 fold change is -0.164 in experiment [4]; -0.018 in [1]; 0.078 in experiment [5]; 0.087 in experiment [2]; 0.001 in [3]; 0.137 with givinostat. In the experiment with barasertib, the log2 fold change was 0.175.

For the target CCDC82 (UniProt Q8N4S0), the log2 fold change in [6] is -0.027; in [1], -0.007; in experiment [5], -0.103; with Nexturastat A, 0.043; with vemurafenib, 0.015; in experiment [2] it was 0.055. In addition, the log2 fold change is -0.035 in experiment [3], -0.074 with givinostat and 0.073 with barasertib.

With COMMD3-BMI1 (UniProt R4GMX3), the log2 fold change in experiment [4] was -0.002; in experiment [1] it was -0.126; in the experiment with Nexturastat A, 0.03; in experiment [2], -0.426 (active).

On to CA1 (UniProt E5RIF9), for which the log2 fold change with Nexturastat A is -0.413; with vemurafenib, -0.383; with barasertib it was -0.004.

For CLASP2 (UniProt O75122), the log2 fold change is -0.286 in experiment [6]; -0.103 in experiment [1]; 0.065 in [5]; -0.068 in [2]; -0.017 in experiment [3]; 0.031 in the experiment with givinostat. The log2 fold change with barasertib is 0.031.

For CCNL1 (UniProt Q9UK58), the log2 fold change in experiment [3] is -0.317; with givinostat, 0.156.

The record behind these values is the supplement of paper PMC10849652.
